Experimental findings from paper PMC4336329 (PLoS ONE, 2015) are described below.

Screen size: about 310,000 compounds; about 14,000 (4.5%) showed an effect of 50% or more. The effect is printed as a negative number. This is one part of a sample in which strong results are shown more often than they occur.
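Note: peak tail current of the secondary pulse compared with the same well before compound.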

The target in the assay is human ether-à-go-go-related gene (hERG) potassium channel (human, UniProt Q12809). As to the kind of experiment: primary screen, population patch clamp on CHO cells stably expressing hERG; higher = less effect of the substance.
Sequence of human ether-à-go-go-related gene (hERG) potassium channel (Q12809 whole entry, looked up): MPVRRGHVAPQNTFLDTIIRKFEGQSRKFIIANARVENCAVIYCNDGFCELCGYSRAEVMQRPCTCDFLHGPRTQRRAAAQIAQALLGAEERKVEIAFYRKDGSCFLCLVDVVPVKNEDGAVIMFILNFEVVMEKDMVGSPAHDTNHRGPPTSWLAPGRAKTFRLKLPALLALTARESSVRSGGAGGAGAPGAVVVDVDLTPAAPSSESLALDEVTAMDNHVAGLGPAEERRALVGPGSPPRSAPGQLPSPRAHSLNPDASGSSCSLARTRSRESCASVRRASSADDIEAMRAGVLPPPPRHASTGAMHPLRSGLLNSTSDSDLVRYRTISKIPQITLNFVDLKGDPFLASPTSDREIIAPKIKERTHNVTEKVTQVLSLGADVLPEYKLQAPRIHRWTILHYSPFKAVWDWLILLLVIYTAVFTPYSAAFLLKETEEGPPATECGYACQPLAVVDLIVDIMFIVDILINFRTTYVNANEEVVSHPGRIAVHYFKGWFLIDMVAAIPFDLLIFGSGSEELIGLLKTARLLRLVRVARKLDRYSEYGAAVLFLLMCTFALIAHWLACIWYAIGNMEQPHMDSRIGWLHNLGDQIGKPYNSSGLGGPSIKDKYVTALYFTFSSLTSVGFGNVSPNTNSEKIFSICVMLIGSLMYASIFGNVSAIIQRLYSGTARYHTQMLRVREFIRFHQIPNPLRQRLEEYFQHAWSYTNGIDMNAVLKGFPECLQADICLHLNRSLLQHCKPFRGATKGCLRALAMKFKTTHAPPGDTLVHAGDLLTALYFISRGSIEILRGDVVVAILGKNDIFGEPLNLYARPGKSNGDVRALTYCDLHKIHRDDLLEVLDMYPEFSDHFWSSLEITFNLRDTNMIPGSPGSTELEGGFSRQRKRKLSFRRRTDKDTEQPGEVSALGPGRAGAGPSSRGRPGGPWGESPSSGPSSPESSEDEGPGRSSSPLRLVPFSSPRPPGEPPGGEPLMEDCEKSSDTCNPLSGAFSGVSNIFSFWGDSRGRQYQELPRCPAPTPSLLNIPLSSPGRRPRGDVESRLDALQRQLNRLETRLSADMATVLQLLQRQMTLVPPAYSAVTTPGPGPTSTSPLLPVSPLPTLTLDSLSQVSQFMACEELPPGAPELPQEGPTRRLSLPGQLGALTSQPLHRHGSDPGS
For `CCCn1c2ccccc2c2cn[nH]c(=O)c21`, the “hERG current change (%, negative = inhibition) at 10uM” value was 12%.
As for `O=C(c1ccc(Cl)c(S(=O)(=O)N2CCCC2)c1)N1CCCCC1`, the “hERG current change (%, negative = inhibition) at 10uM” value amounted to 3.08%.
Regarding `CC1CN(c2ccc([N+](=O)[O-])cc2C(=O)N2CCOCC2)CC(C)N1` (centres unmarked), the “hERG current change (%, negative = inhibition) at 10uM” value is given as -9.17%.
As to `CCOC(=O)CC(NC(=O)c1cc2cccc(OC)c2oc1=O)c1cccc([N+](=O)[O-])c1` (centres unmarked), the “hERG current change (%, negative = inhibition) at 10uM” value was -23%.
Turning to `CCCN(Cc1nnc(-c2ccccc2Cl)o1)C(=O)c1oc2ccccc2c1C`, the “hERG current change (%, negative = inhibition) at 10uM” value is listed as -13.1%.
The figure for `Cc1c(C(=O)NC2CCOC2)oc2c(F)cccc12` (centres unmarked) is 30.1%; for `Cc1ccc(C)c(S(=O)(=O)N2CCCOC2CNC(=O)C(=O)NCc2ccco2)c1` (centres unmarked) it is 11.6%; for `O=c1[nH]c2ccccc2nc1C(Cl)c1ccccc1` (centres unmarked) it is 2.52%.
On to `COc1ccc(CNC(=O)CSc2nc3c(oc4ccccc43)c(=O)n2CC2CCCO2)cc1` (centres unmarked), for which the “hERG current change (%, negative = inhibition) at 10uM” value was -60.6%.
The same measure for `COc1cccc(C(=O)Nc2ccc(NC(=O)Cc3ccccc3)cc2)c1`: -24.1%.
With `CC(NC(=O)CN(C)Cc1ccc(Br)cc1)c1ccccc1` (centres unmarked), the “hERG current change (%, negative = inhibition) at 10uM” value is -19.3%.
As to `COc1ccc(Cl)cc1C(=O)OCC(=O)Nc1cccnc1Cl`, the “hERG current change (%, negative = inhibition) at 10uM” value was 15.8%.
With `COc1ccc(C2=NOC(Cn3nc(C(=O)NCc4cccs4)cc3-c3ccccc3)C2)cc1` (centres unmarked), the “hERG current change (%, negative = inhibition) at 10uM” value is reported as -51.3%.
As to `CC(C)c1nc2sc3c(SCC(N)=O)ncnc3c2c2c1CCC2`, the “hERG current change (%, negative = inhibition) at 10uM” value is 11.9%.
As for `Cc1ccc(C)c(NC(=O)CN(C)C(=O)c2cccc(S(=O)(=O)N3CCN(Cc4ccccc4)CC3)c2)c1`, the “hERG current change (%, negative = inhibition) at 10uM” value is 9.47%.
Take `O=C(N/N=C/c1cc([N+](=O)[O-])ccc1O)C1C2CCCCC21` (centres unmarked): the “hERG current change (%, negative = inhibition) at 10uM” value amounted to 3.28%.
In the case of `CCOc1cccc(N(C(=O)c2ccco2)C(C(=O)NC2CCCC2)c2cccnc2)c1` (centres unmarked), the “hERG current change (%, negative = inhibition) at 10uM” value is on record as 0.854%.
Take `CCN(CC)S(=O)(=O)c1ccc2c(c1)nc(CCC(=O)Nc1ccc3c(c1)OCO3)n2CC`: the “hERG current change (%, negative = inhibition) at 10uM” value is -0.447%.
As to `CC1CCCN(C/C=C/c2ccccc2[N+](=O)[O-])C1` (centres unmarked), the “hERG current change (%, negative = inhibition) at 10uM” value is -23.1%.
In the case of `CC(C)C(c1nnnn1Cc1ccc2c(c1)OCO2)N1CCN(c2ccccc2)CC1` (centres unmarked), the “hERG current change (%, negative = inhibition) at 10uM” value was 23.1%.
As to `Cc1ccc(S(=O)(=O)NC2OC(=O)C(Cl)=C2Cl)cc1` (centres unmarked), the “hERG current change (%, negative = inhibition) at 10uM” value is given as -3.55%.
For `Cc1ccccc1NC(=O)Cn1nc(-c2ccc(Cl)s2)ccc1=O`, the “hERG current change (%, negative = inhibition) at 10uM” value is on record as 13.6%.
Turning to `c1ccc2c(NCCc3c[nH]c4ccccc34)c3ccccc3nc2c1`, the “hERG current change (%, negative = inhibition) at 10uM” value was -74.7%.
Turning to `CCOC(=O)c1ccc(NC(=O)CSc2nc(=O)n3cccc(C)c3n2)cc1`, the “hERG current change (%, negative = inhibition) at 10uM” value was -21.9%.
As to `O=C(Nc1ccc(Cl)cn1)C1CCN(c2ncnc3c2nc2n3CCCCC2)CC1`, the “hERG current change (%, negative = inhibition) at 10uM” value is given as -38.8%.
The same measure for `CC1CCCCN1CC(O)COCc1ccccc1.Cl` (centres unmarked): 5.66%; for `Cc1ccc2[nH]c3c(=O)n(CCN4CCNCC4)cnc3c2c1`: 7.36%; for `O=C(Cc1ccccn1)c1ccc(Cl)cc1`: 17%.
Consider `C=C(C)CSc1nnc(-c2ccccc2)n1N`, for which the “hERG current change (%, negative = inhibition) at 10uM” value was -1.72%.
The same measure for `COC(=O)c1ccc(C(=O)OC)c(NC(=O)CCS(=O)(=O)Cc2ccccc2)c1`: -2.41%.
Regarding `CC(=O)N1CCC(N(CCCOC(C)C)S(=O)(=O)c2ccc([N+](=O)[O-])cc2)CC1`, the “hERG current change (%, negative = inhibition) at 10uM” value is on record as -35.3%.
Take `CCS(=O)(=O)N1CCC(C(=O)NCCCN2CCN(c3ccccc3F)CC2)CC1`: the “hERG current change (%, negative = inhibition) at 10uM” value is -16.3%.
The figure for `CCCCc1nnc(NC(=O)CCc2ccccc2)s1` is 19.3%.
Turning to `CCn1cc(CNC(=O)/C=C/c2ccc([N+](=O)[O-])cc2)c(C)n1`, the “hERG current change (%, negative = inhibition) at 10uM” value is listed as -33%.
Consider `CCCc1[nH]n(-c2ccc([N+](=O)[O-])cc2)c(=O)c1C=NCCCn1ccnc1`, for which the “hERG current change (%, negative = inhibition) at 10uM” value is on record as -76.4%.
`CCc1nc(NCC2CCCN2CC)c2nnn(Cc3ccccc3F)c2n1` (centres unmarked): the “hERG current change (%, negative = inhibition) at 10uM” value was -54.2%.
Regarding `CCOC(=O)C1(CCc2ccccc2)CCN(Cc2cccc3nccnc23)CC1`, the “hERG current change (%, negative = inhibition) at 10uM” value was -60.5%.
`COc1ccc(C(=O)C2CCCN(C3CSCCSC3)C2)c(C)c1` (centres unmarked): the “hERG current change (%, negative = inhibition) at 10uM” value is on record as -13%.
The same measure for `O=C(NCCN1CCOCC1)/C(=C/c1ccc(Cl)cc1)NC(=O)c1ccccc1`: -76.5%.
As to `COc1ccc(-c2[nH]ncc2CN2C[C@@H]3CCC[C@H]2C3)c(F)c1`, the “hERG current change (%, negative = inhibition) at 10uM” value was 8.16%.
Take `O=C(NCc1ccc2c(c1)OCO2)C1CC(=O)N(C2CCCCCC2)C1` (centres unmarked): the “hERG current change (%, negative = inhibition) at 10uM” value was -11.3%.
`NC(=O)C1(N2CCCCC2)CCN(Cc2ccc(Br)cc2)CC1`: the “hERG current change (%, negative = inhibition) at 10uM” value is -51%.
As for `O=C(CCCc1ccccc1)Nc1ccnn1C1CCN(Cc2ccc(CO)o2)CC1`, the “hERG current change (%, negative = inhibition) at 10uM” value came to -10.5%.
Consider `Cc1ccc(S(=O)(=O)NCC(=O)OCC(=O)c2ccc(Cl)s2)cc1`, for which the “hERG current change (%, negative = inhibition) at 10uM” value is reported as 1.12%.
As to `CC(C)(C)c1nc2ccc(NS(=O)(=O)c3ccc(F)c(F)c3F)cc2[nH]1`, the “hERG current change (%, negative = inhibition) at 10uM” value came to 10.6%.
In the case of `CCCCCCCCn1c(N2CCN(c3cccc(Cl)c3)CC2)nc2c1c(=O)[nH]c(=O)n2C`, the “hERG current change (%, negative = inhibition) at 10uM” value came out at 5.65%.
Consider `NS(=O)(=O)c1ccc(F)c(C(=O)O)c1`, for which the “hERG current change (%, negative = inhibition) at 10uM” value was 8.68%.
On to `CCN(CC)CC#CCC(C)(c1ccccc1)c1ccccc1.Cl`, for which the “hERG current change (%, negative = inhibition) at 10uM” value was -54.8%.
As to `COc1ccc(COC(=O)C2CCN(C(=O)c3ccc(Cl)cc3)CC2)cc1F`, the “hERG current change (%, negative = inhibition) at 10uM” value is given as -52.2%.
The figure for `CC1CCCC(C)N1NC(=O)c1cccc(S(=O)(=O)N2CCc3ccccc32)c1` (centres unmarked) is -2.22%.
With `CCOC(=O)c1cnc2ccc(OCC)cc2c1N1CCN(c2ccccc2)CC1`, the “hERG current change (%, negative = inhibition) at 10uM” value was 13.9%.
`CC(=O)O[C@H]1CC[C@@]2(C)C(CCC3C2CC[C@]2(C)OC(=O)CCC32)C1` (some centres unmarked): the “hERG current change (%, negative = inhibition) at 10uM” value is reported as -10.7%.
As for `O=C(c1cc(COc2ccc(F)cc2Cl)on1)N1CC[C@@H]2CCCC[C@H]2C1`, the “hERG current change (%, negative = inhibition) at 10uM” value was 12.6%.
As to `CC(=O)N(c1ccccc1)C1SC(=O)N(c2ccccc2)C1=O` (centres unmarked), the “hERG current change (%, negative = inhibition) at 10uM” value is 13.9%.
As to `COC(=O)Cn1c(=O)c(C(=O)CCl)c(N)n(Cc2ccccc2)c1=O`, the “hERG current change (%, negative = inhibition) at 10uM” value is -0.133%.
For the compound `COc1cc(/C=C(/NC(=O)c2ccccc2)C(=O)Nc2cccc(O)c2)c([N+](=O)[O-])cc1OC`, the “hERG current change (%, negative = inhibition) at 10uM” value amounted to 0.394%.
